Results on 99 molecules are retold here after PubChem BioAssay AID624296 (National Center for Advancing Translational Sciences (NCATS), 2012).

Molecules are shown by their SMILES. The whole screen tested about 350,000 compounds, of which about 9,900 (2.8%) were called active. Entries that show only a call come without a potency. Inconclusive results (about 15%) are left out. The call rests on the fitted dose curve; in most records, active means well fitted activation curve with a large enough effect; inconclusive means small, poorly fitted or top-dose-only effect; inactive means no such curve, though single readings can be large or run the other way. This excerpt belongs to a sample that is enriched for actives.
Potency means the concentration at half of the fitted maximal effect.

A short description of the assay: A quantitative high throughput screen for small molecules that induce DNA re-replication in MCF 10a normal breast cells. Further: nearly all actives have a fitted effect of over 50% in size. Conditions: MCF 10A DNA re-replication, Hoechst nuclear intensity, 48 h; series mostly up to 46.1 µM. The text has this:
H Molecular Libraries Probe Production Network [MLPCN]
NIH Chemical Genomics Center [NCGC]
Assay Provider: Melvin DePamphilis, NICHD, NIH
Eukaryotic cells normally restrict genome duplication to once per cell division. When this process is aberrant, DNA re-replication occurs when cells reinitiate DNA replication before the first round of replication is complete. DNA re-replication induces the DNA damage response, arrests cell proliferation, and triggers apoptosis. The cell cycle components cyclin A, Cdt-1, Cdc6 and geminin are critical regulators of this process and their misregulation results in DNA re-replication in normal and cancer cells. To identify compounds that induce re-replication in normal cells, an image-based assay was used to measure DNA content of nuclei, as detected by the fluorescent DNA binding dye, Hoechst. Cell nuclei were imaged by a fluorescence scanning plate imager and compounds that induce DNA re-replication were identified by the increase of nuclei with elevated fluorescence intensity
For screening, 250 cells in 5 uL/well were dispensed into black clear 1536-well plates (Aurora) using a solenoid-based dispenser. Following transfer of 23 nL compound or DMSO vehicle by a pin tool, the plates were incubated 48 hr at 37 C and 5% CO2. After addition of 1 uL/well Hoescht stain, the plates were incubated 40 min at 37 C, 5% CO2 and total intensity of fluorescent objects (nuclei) were enumerated by an Acumen Explorer Ex3 (TTP LabTech) fluorescence scanning plate imager (405 nm excitation, 500-530 nm emission).
Keywords: NIH Roadmap, MLPCN, MLI, MLSMR, qHTS, NCGC, DNA replication, cancer
For the molecule `CCN(CC)S(=O)(=O)c1ccc(NC(=O)CN(c2cccc(F)c2)S(C)(=O)=O)cc1`, the Potency entry was “inactive”. Consider `C#Cc1ccc([C@@H]2C=C(C(=O)O)O[C@H](OCCCCO)C2)cc1`, for which the Potency result is “inactive”. For the molecule `Cc1cc(N2CCCC2)ccc1NC(=O)COc1ccc(Cl)cc1`, the Potency result is “inactive”. As for `CCOC(=O)c1c(-c2ccccc2)oc2cc(Br)c(O)cc12`, the figure is 16.4 µM (active); as for `COc1ccc(C(=O)CSc2nc(C)cc(C)n2)cc1[N+](=O)[O-]`, “inactive”. In the case of `N#CC1(Nc2ccc(-c3ccc(Cl)cc3)cc2)CCCC1`, the Potency entry was “inactive”. Take `Cc1cccc(C)c1NC(=O)CN(C)C(=O)CCC(=O)c1ccccc1`: the Potency entry is “inactive”.

In the case of `CCOc1ccccc1-c1cc(C(=O)N2CCOCC2)c2ccccc2n1`, the Potency entry is “inactive”. As for `COc1ccc(-c2cc3ncccc3cn2)cc1`, the Potency entry was “inactive”. `C/C(=N\NC(=O)Cc1ccc(Cl)cc1)c1ccccn1`: the Potency result was “inactive”. As for `O=C(/C=C\c1ccc2c(c1)OCO2)NC1(C(=O)Nc2ccc3c(c2)OCCO3)CCCCC1`, the Potency entry was “inactive”.

Regarding `CCn1c(=S)[nH]c2sc3c(c2c1=O)CCCCC3`, the Potency result was “inactive”. With `COc1ccc(-c2nnc(-c3ccc4ccccc4c3)o2)cc1`, the Potency result is “inactive”. With `Cc1cccc(-c2ncc(CN3CCC(CO)(CCCc4ccccc4)CC3)cn2)c1`, the Potency was 18.4 µM (active). `COc1ccccc1NC(=O)N(O)C1(C#N)CCCCC1`: the Potency entry was “inactive”. As to `CNC(=O)c1ccc(NC(=O)c2cccc(C(F)(F)F)c2)cc1`, the Potency entry was “inactive”. `Cc1cccc(NC(=O)CSc2nnc(-c3ccco3)o2)c1`: the Potency result was “inactive”. In the case of `CCC(CO)Oc1cc(NC(=O)c2cccc(F)c2)c2ncn(C(C)C)c2c1` (centres undefined), the Potency entry was “inactive”.

`CC(C)N(Cc1nnc(-c2ccccc2Br)o1)C(=O)c1cc(Cl)nc2ccccc12`: the Potency entry was “inactive”. Turning to `O=[N+]([O-])c1ccc(N=NNc2ccc([N+](=O)[O-])cc2)cc1`, the Potency entry was “inactive”. As to `COc1ccc(NS(=O)(=O)c2ccc(N3CCOCC3)c(NC(=O)/C=C/C(=O)O)c2)cc1`, the Potency entry was “inactive”. In the case of `Cc1ccc(NC(=O)CN(C)C(=O)c2cccc(S(=O)(=O)N3CCCC3)c2)cc1`, the Potency result is “inactive”. As for `Oc1[nH]c2ccccc2c1N=Nc1c(F)c(F)c(F)c(F)c1F`, the Potency result is “inactive”.

Take `CCCC(=O)NC(=S)Nc1ccc(CN2CCOCC2)cc1`: the Potency is 0.651 µM (active). With `COc1ccc(N2C(=O)CNC2=S)cc1` the entry was “inactive”; with `COCC(=O)N(C)[C@H]1C[C@H]2c3cc(Oc4ccccc4C)ccc3CCN2C(=O)[C@H]1[C@H](C)O`, “inactive”; with `O=C(c1ccc(Cl)c(S(=O)(=O)N2CCCCCC2)c1)N1CCN(c2ccc(O)cc2)CC1`, “inactive”. For the molecule `CCCCn1c(=O)c(C(C)=O)c(O)c2ccccc21`, the Potency result was “inactive”. With `CC(=O)c1ccc(Oc2cc(C)nc(-n3nc(C)cc3C)n2)cc1`, the Potency was 4.11 µM (active). `O=C(NCCC1CCCCN1S(=O)(=O)c1cccs1)C(=O)Nc1ccc(F)cc1F` (centres undefined): the Potency was 11.6 µM (active). Take `COc1ccc2[nH]c(=O)c(CNc3ccc(C)c(C)c3)cc2c1`: the Potency was 14.6 µM (active). With `C=CCNC(=O)c1csc(-c2ccccc2)n1`, the Potency entry was “inactive”. As for `COc1ccccc1C(=O)NCC(=O)OCC(=O)Nc1nnc(-c2ccccc2)o1`, the entry is “inactive”. Take `Cc1ccc(-c2nc3ccccc3[nH]2)cc1NC(=O)c1sc2ccccc2c1Cl`: the Potency was 20.6 µM (active).

Consider `CCOC(=O)c1ccc(NC(=O)C2CC(=O)N(c3ccc4c(c3)OCCO4)C2)cc1` (centres undefined), for which the Potency result was “inactive”. For the molecule `CC(=O)NC1=NN(C(C)=O)C(C)(c2ccc(C)cc2)S1` (centres undefined), the Potency entry is “inactive”. Consider `O=C(/C=C/c1ccccc1[N+](=O)[O-])OC1CCCCC1=O` (centres undefined), for which the Potency entry is “inactive”. As for `O=C(Nc1ccccc1-c1ccccc1)c1ccccc1[N+](=O)[O-]`, the Potency entry was “inactive”. With `CCCOc1ccccc1C1CC(=O)Nc2cc3c(cc21)OCO3` (centres undefined) the figure was 6.51 µM (active); with `CCc1ccccc1NC(=O)c1ccc2snnc2c1`, “inactive”. With `Cc1ccc(C)c(N2CCN(C(=O)CCc3nc(-c4cccc(C(F)(F)F)c4)no3)CC2)c1`, the Potency entry is “inactive”. `CC1CN(Cc2ccccc2)C(=S)NC1=O` (centres undefined): the Potency entry is “inactive”.

On to `O=C(CCc1ccccc1Cl)Nc1ccc(S(=O)(=O)Nc2nccs2)cc1`, for which the Potency entry is “inactive”. For the molecule `CCOc1ccc(CCNC(=O)COC(=O)C2CCN(S(=O)(=O)c3ccccc3)CC2)cc1OCC`, the Potency result was “inactive”.

On to `CCO/N=C(/C)c1c(O)cc(-c2ccccc2)n(-c2ccccc2)c1=O`, for which the Potency is 14.6 µM (active).

Take `Cc1ccc(C(=O)/C=C/c2c(C)nn(-c3ccccc3)c2Cl)cc1`: the Potency was 16.4 µM (active). Turning to `Cn1nc(-c2ccccc2)c(CO)c1Sc1ccccc1`, the Potency result is “inactive”. As for `CCOC(=O)C1CCN(C(=O)c2cccc(S(=O)(=O)N(CC)c3ccccc3)c2)CC1`, the Potency result is “inactive”.

In the case of `O=C(CSc1nnc(Nc2ccccc2F)s1)NC1CCCC1`, the Potency result was “inactive”. Consider `NC(=O)C1CCN(C(=O)c2cc(S(=O)(=O)N3CCN(c4ccccc4)CC3)ccc2Cl)CC1`, for which the Potency result is “inactive”. On to `O=C(CN1CCCSc2ccccc21)N1CCN(S(=O)(=O)c2ccccc2)CC1`, for which the Potency entry was “inactive”. Consider `CC(=O)Nc1cccc(C(=O)Nc2nc(C)cs2)c1`, for which the Potency result was “inactive”. As for `Cc1noc(C)c1S(=O)(=O)N(C)C[C@H]1Oc2ccc(NC(=O)C3CCCCC3)cc2C(=O)N([C@H](C)CO)C[C@@H]1C`, the Potency result is “inactive”. With `COC(=O)Cc1c(-c2[nH]c3ccccc3c2CC(=O)OC)[nH]c2ccccc12`, the Potency entry was “inactive”.

For the molecule `Cc1nc(N)sc1-c1ccccc1`, the Potency entry was “inactive”. As for `Cc1nn(Cc2ccc(Cl)cc2)c(Cl)c1/C=N/NC(=O)CNc1ccccc1F`, the figure is 16.4 µM (active); as for `COCCCNC(=O)CC1C[C@H](C(=O)N2CCCCC2)[C@@]2(CCc3ccccc3)c3[nH]c4ccccc4c3CCN2C1=O` (some centres undefined), “inactive”. With `O=C(O)c1cccc(S(=O)(=O)N2CC=C(c3ccccc3)CC2)c1` the entry was “inactive”; with `CC(=O)Nc1ccc(S(=O)(=O)Nc2nc(-c3ccc(C(C)(C)C)cc3)cs2)cc1`, “inactive”; with `CCOC(=O)CNC(=O)N1c2ccccc2Sc2ccccc21`, “inactive”. `COc1ccc(Nc2oc(-c3ccccc3Cl)nc2C#N)cc1`: the Potency was 2.59 µM (active). For the molecule `O=C(C1Cc2ccccc2CN1C(=O)c1ccco1)N1CCN(c2ccccc2)CC1` (centres undefined), the Potency result is “inactive”. Turning to `CSc1nc(C)cc(SC(C(C)=O)C(=O)Nc2ccccc2)n1` (centres undefined), the Potency entry is “inactive”. Take `CCOC(=O)N1CCN(CCC(=O)Nc2cc(OC)ccc2OC)CC1`: the Potency result was “inactive”. As for `CCOC(=O)c1c(C)[nH]c2c1-c1ccccc1C(=O)C2=O`, the Potency was 1.3 µM (active). Regarding `CC1Sc2ccc(C(=O)NCc3ccccc3Cl)cc2NC1=O` (centres undefined), the Potency result was “inactive”. As for `C/C(CC(=O)Nc1ccc(N(C)C)cc1)=N\NC(=O)c1ccccc1F`, the Potency result is “inactive”. `O=C(O)c1ccc(NC(=O)C2CCCCC2)cc1`: the Potency entry is “inactive”. With `CCOc1ccc(Br)cc1S(=O)(=O)Nc1ccc(S(=O)(=O)Nc2cc(C)on2)cc1` the entry was “inactive”; with `OC(COc1ccccc1)CN1CCN(c2cccc(Cl)c2)CC1` (centres undefined), “inactive”. As to `CCOc1ccc(S(=O)(=O)NCC2CCCO2)cc1` (centres undefined), the Potency result was “inactive”. With `Cc1cccc(-c2nc3ccccc3c(=O)n2NC(=O)Cc2ccc(Cl)cc2)c1`, the Potency entry is “inactive”. Take `C#CCOCCOCCOCCNc1nc(N2CCN(C(=O)[C@H](CO)n3cc([C@@H](N)C(C)C)nn3)CC2)nc(N2CCN(C(=O)[C@H](CCC(=O)O)n3cc([C@@H](N)[C@H](C)CC)nn3)CC2)n1`: the Potency result is “inactive”.

As to `CC(=O)NC1=NN(C(C)=O)C(C)(c2ccc(Cl)s2)S1` (centres undefined), the Potency was 8.2 µM (active).

For the molecule `CCOc1cccc2cc(C(=O)OCC(=O)Nc3c(C)cccc3CC)c(=O)oc12`, the Potency result is “inactive”. With `O=C(Nc1ccccc1)Nc1nc2ccccc2s1` the entry was “inactive”; with `Cc1cc(C)cc(NC(=O)C(c2ccccc2)N2CCN(CC(=O)N3CCCC3)CC2)c1` (centres undefined), “inactive”. Take `CC(=O)N(C1=C(Cl)C(=O)c2ccccc2C1=O)c1ccc(C(=O)O)cc1`: the Potency is 5.8 µM (active). In the case of `CC(Sc1ccccc1F)C(=O)Nc1cccc(S(=O)(=O)N2CCOCC2)c1` (centres undefined), the Potency result was “inactive”. Regarding `COc1ccc(S(=O)(=O)N2CCCCCC2)cc1NC(=O)Cc1ccc(OC)c(OC)c1`, the Potency entry is “inactive”.

As for `FC(F)(F)c1nnc2c3ccccc3c(Cl)nn12`, the Potency was 20.6 µM (active). Take `O=C(N[C@@H](Cc1c[nH]c2ccccc12)C(=O)O)OCC1c2ccccc2-c2ccccc21`: the Potency entry was “inactive”. For `CCc1sc(C(=O)N2CCN(CC(=O)Nc3cccc(F)c3)CC2)cc1C`, the Potency entry is “inactive”.

`S=C(NCc1ccco1)NCc1ccccc1Cl`: the Potency entry is “inactive”. Regarding `Cc1cc(-c2cccs2)nc(-n2cccc2)n1`, the Potency result is “inactive”.

Consider `CCN(CC(=O)Nc1c(F)cccc1F)C(=O)c1ccc(-c2ccc(C(C)=O)cc2)o1`, for which the Potency entry is “inactive”. On to `CCOc1ccc(N2C(=O)CC(N(O)c3ccccc3)C2=O)cc1` (centres undefined), for which the Potency result was “inactive”.

For the molecule `COc1ccccc1C(=O)Nc1ccc(OCC(=O)N2CCCCC2)cc1`, the Potency result was “inactive”. As for `COc1cccc(CNC(C)C(=O)Nc2ccc(S(=O)(=O)N3CCCC3)cc2)c1` (centres undefined), the entry is “inactive”. As for `Cc1c(C(C)CCCO)oc(=O)c2c1Oc1c(C)c(C(C)C[C@@H](C)O)oc(=O)c1C2` (some centres undefined), the Potency result is “inactive”. With `COc1cc2c(cc1OC)C(Cc1cc(OC)c(OC)cc1[N+](=O)[O-])=NCC2`, the Potency result was “inactive”. With `CCN(CC(=O)Nc1ccc(NC(C)=O)cc1)C(=O)CSC(=S)N1CCCC1` the entry was “inactive”. With `CCCC(CNC(=O)COC(=O)C1=NNC(=O)CC1)c1ccc(Cl)cc1Cl` (centres undefined), the Potency result was “inactive”. With `CCC(Cc1ccccc1)NC(=O)C1CCCCC1` (centres undefined) the figure was 0.651 µM (active). For the molecule `CCSc1nsc(NC(=O)Nc2cccc(C(C)=O)c2)n1`, the Potency is 16.4 µM (active).

As to `O=C(CSc1nc2ccccc2c(=O)[nH]1)Nc1nc(-c2ccc(Br)cc2)cs1`, the Potency entry was “inactive”.

Take `O=C1OCC2=C1C(c1ccc(Cl)cc1)c1cc3c(cc1O2)OCO3` (centres undefined): the Potency entry was “inactive”. For the molecule `CCCCn1c(N)c(N(CCC(C)C)C(=O)COC(=O)c2ccc(CC)cc2)c(=O)[nH]c1=O`, the Potency entry was “inactive”.

Consider `Cc1ccc(NC(=S)NC(=O)c2ccc(-c3ccccc3)cc2)cc1`, for which the Potency result is “inactive”.
